From PubChem BioAssay (NCI)
Compounds without any hit were thinned out: in the full panel of roughly 83,000, 20% have a hit.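 Percent growth is the endpoint: 0 to 100 indicates growth inhibition (40 means 60% inhibition), 0 means no net growth, and negative values indicate cell death.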 Activity calls are given as the source filed them. Rule for the calls: active = growth percent below 10; inactive = the rest.

Columns and labels:
Assay in all cases: NCI-60 one-dose screen, 48 h (100 = growth as untreated, 0 = no growth, -100 = all killed)
T-47D breast = conditions: 10 µM unless noted
BT-549 breast = conditions: 10 µM unless noted
MDA-MB-435 melanoma = conditions: 10 µM unless noted
SW-620 colon = conditions: 10 µM unless noted
MCF7 breast = conditions: 10 µM unless noted
HCT-116 colon = conditions: 10 µM unless noted
KM12 colon = conditions: 10 µM unless noted
HCC-2998 colon = conditions: 10 µM

Measured: growth

CSC1=C(N)C(=O)c2[nH]cc(CO)c2C1=N
active: T-47D breast -43.8% | BT-549 breast -93.5% | MDA-MB-435 melanoma -84.1% | SW-620 colon -56.2% | MCF7 breast -41.8% | HCT-116 colon -86.7% | KM12 colon -63.4%

c1cc(OCCN2CCCCC2)cc(-c2n[nH]c3ccc(-c4ncn[nH]4)cc23)c1
inactive: T-47D breast 68.3% | BT-549 breast 70.3% | MDA-MB-435 melanoma 42.1% | SW-620 colon 35.6% | MCF7 breast 57.9% | HCT-116 colon 28.7% | HCC-2998 colon 66.7% | KM12 colon 39.6%

O=c1[nH]c([C@@H]2CCCN2)nc2c1oc1ccc(Cl)cc12
inactive: T-47D breast 56.4% | BT-549 breast 58.5% | MDA-MB-435 melanoma 73.3% | SW-620 colon 22.7% | MCF7 breast 49.2% | HCT-116 colon 33.6% | KM12 colon 31.6%

COc1ccc(COc2cc3oc(=O)c4cc(C(C)O)ccc4c3cc2OC)cc1 (stereo unspecified)
active: MDA-MB-435 melanoma 3.55%
inactive: T-47D breast 44.2% | BT-549 breast 59.8% | SW-620 colon 49.7% | MCF7 breast 45.6% | HCT-116 colon 49% | KM12 colon 53%

CC(=O)c1cnc2ccc(-c3cc(Cl)c(O)c(Cl)c3)nc2c1NC1CCC(CN(C)C)CC1 (stereo unspecified)
active: T-47D breast -22.9% [2.5 µM] | BT-549 breast -44.9% [2.5 µM] | MDA-MB-435 melanoma -37.2% [2.5 µM] | SW-620 colon 6.12% [2.5 µM] | MCF7 breast -4.22% [2.5 µM] | HCT-116 colon -2.49% [2.5 µM] | KM12 colon -2.64% [2.5 µM]

COc1ccc(C2OC(c3cc(-c4cc5ccccc5o4)nn3-c3ccccc3)=NN2C(C)=O)cc1 (stereo unspecified)
inactive: T-47D breast 86.5% | BT-549 breast 97.2% | MDA-MB-435 melanoma 108% | SW-620 colon 107% | MCF7 breast 100% | HCT-116 colon 88.6% | KM12 colon 107%

CNc1ncc2cc(-c3cc(NC(=O)NCCC(C)(C)C)c(F)cc3C)c(C)nc2n1
inactive: BT-549 breast 30.5% | SW-620 colon 17.5% | MCF7 breast 45.7% | KM12 colon 18.2%
active: T-47D breast -2% | MDA-MB-435 melanoma 9.76% | HCT-116 colon 4.36%

O=C(NOCCO)c1ccc2cncn2c1Nc1ccc(I)cc1F
inactive: T-47D breast 83.4% | BT-549 breast 88.8% | MDA-MB-435 melanoma 47.4% | SW-620 colon 24.6% | MCF7 breast 96.2% | HCT-116 colon 15.1% | KM12 colon 28.6%

CC(N)C(Cc1ccc(Cl)cc1)c1ccc(Cl)cc1 (stereo unspecified)
inactive: T-47D breast 54.8% | BT-549 breast 77.6% | MDA-MB-435 melanoma 56.5% | SW-620 colon 57.3% | MCF7 breast 91.1% | HCT-116 colon 35% | KM12 colon 63%

Cc1ccccc1Nc1nc2nonc2nc1Nc1cccc(C)c1C
inactive: T-47D breast 16.2% | BT-549 breast 51.7% | MDA-MB-435 melanoma 55.7% | SW-620 colon 77% | MCF7 breast 43.3% | HCT-116 colon 43% | HCC-2998 colon 67.5% | KM12 colon 53.8%

Cn1ccnc1C(=O)/C=C/c1ccc(CC(=O)Nc2ccc(Br)cc2)cc1
inactive: BT-549 breast 12.1% | MDA-MB-435 melanoma 45.6% | MCF7 breast 12% | HCT-116 colon 12% | HCC-2998 colon 15.3%
active: T-47D breast 4.43% | SW-620 colon 4.81% | KM12 colon 4.87%

CCc1ccc(C2=C(O)C(=O)C(c3ccc(CC)cc3)=C(O)C2=O)cc1
active: T-47D breast 7.67% | BT-549 breast -23% | MDA-MB-435 melanoma 3.73% | SW-620 colon 2.8% | MCF7 breast 2.11% | HCT-116 colon 1.12% | KM12 colon -1.36%

CN1CCN(c2ccc(OC(F)(F)F)c(Nc3ncc4c(n3)-c3c(c(C(N)=O)nn3CCO)CC4)c2)CC1
active: MDA-MB-435 melanoma -50.5% | SW-620 colon 9.76% | HCT-116 colon 9.89% | KM12 colon 9.34%
inactive: T-47D breast 43.9% | BT-549 breast 27.8% | MCF7 breast 22.1%

C[C@H]1Oc2cc(cnc2N)-c2c(nn(C)c2C#N)CN(C)C(=O)c2ccc(F)cc21
inactive: T-47D breast 84.4% | BT-549 breast 103% | MDA-MB-435 melanoma 80% | SW-620 colon 90.4% | MCF7 breast 60% | HCT-116 colon 68.7%
active: KM12 colon 9.06%

Cc1cccc(Cl)c1NC(=O)c1cnc(Nc2cc(N3CCOCC3)cc(S(C)(=O)=O)c2)s1
active: T-47D breast -15.6%
inactive: BT-549 breast 66.7% | MDA-MB-435 melanoma 69.9% | SW-620 colon 113% | MCF7 breast 65% | HCT-116 colon 13.2% | KM12 colon 87.8%

CO[C@H](C(=O)N[C@@H](CCCCNC(=O)OCc1ccccc1)C(=O)OC(C)(C)C)[C@@H]1Cc2cc3cc(OC4CC(OC5CC(O)C(O)C(C)O5)C(O)C(C)O4)c(C)c(O)c3c(O)c2C(=O)[C@H]1OC1CC(OC2CC(OC3CC(C)(O)C(O)C(C)O3)C(O)C(C)O2)C(O)C(C)O1 (stereo partly specified)
active: T-47D breast 7.2% | BT-549 breast -79.7% | MDA-MB-435 melanoma -69.8% | SW-620 colon 3.71% | MCF7 breast 3.56% | HCT-116 colon -63.9% | KM12 colon -62.7%

COC(=O)[C@]12CC[C@@H](C)[C@H](C)[C@@H]1C1=CC[C@@H]3[C@@]4(C)C(C#N)=CC(C)=C4CC[C@@]3(C)[C@]1(C)CC2
inactive: T-47D breast 68.2% | BT-549 breast 98.7% | MDA-MB-435 melanoma 88.1% | SW-620 colon 87.2% | MCF7 breast 90.1% | HCT-116 colon 68.4% | KM12 colon 84.6%

Cc1ccc(C(=O)Nc2ccc(CN3CCN(C)CC3)c(C(F)(F)F)c2)cc1C#Cc1cnc2cccnn12
active: T-47D breast -70.9% | BT-549 breast -97.7% | MDA-MB-435 melanoma -98.2% | SW-620 colon -87.6% | MCF7 breast -74.1% | HCT-116 colon -85.3% | KM12 colon -91.3%

CCOc1cccc(/C=N/NC(=O)c2ccccc2Nc2ccnc(C(F)(F)F)c2)c1O
inactive: T-47D breast 16.5% | BT-549 breast 26.4% | MDA-MB-435 melanoma 29.8% | SW-620 colon 32.3% | HCT-116 colon 14.7% | KM12 colon 33.2%
active: MCF7 breast 2.99%

C[C@H](NC(=O)c1c(N)nn2cccnc12)c1cc2cccc(C#Cc3cnn(C)c3)c2c(=O)n1-c1ccccc1
inactive: MDA-MB-435 melanoma 30.9% | SW-620 colon 13.4%
active: T-47D breast -22.3% | BT-549 breast 2.12% | MCF7 breast 5.42% | HCT-116 colon 1.33% | KM12 colon -14%

CS(=O)(=O)CCNCc1ccc(-c2ccc3ncnc(Nc4ccc(OCc5cccc(F)c5)c(Cl)c4)c3c2)o1
inactive: MDA-MB-435 melanoma 31.2% | HCT-116 colon 41.2%
active: T-47D breast -11.9% | BT-549 breast 8.25% | SW-620 colon -56.1% | MCF7 breast -39.3% | KM12 colon -34.9%

FC(F)c1nc2ccccc2n1-c1nc(N2CCOCC2)nc(N2CCOCC2)n1
inactive: SW-620 colon 13.4% | HCT-116 colon 14%
active: T-47D breast -36.1% | BT-549 breast -8.49% | MDA-MB-435 melanoma -8.55% | MCF7 breast 1.28% | KM12 colon 3.42%

COc1cccc(NC(=O)Nc2ccc(Nc3ncnc4sc5c(c34)CCN(C(=O)CCl)C5)cc2)c1
inactive: T-47D breast 86.6% | BT-549 breast 99.1% | MDA-MB-435 melanoma 109% | SW-620 colon 102% | MCF7 breast 87.3% | HCT-116 colon 93.5% | HCC-2998 colon 115% | KM12 colon 98.1%

CCc1nc2cc(/C=C/C(=O)NO)ccc2c(=O)n1CCc1ccc(F)cc1
inactive: BT-549 breast 23.8% | MDA-MB-435 melanoma 17.3% | MCF7 breast 10.2% | HCC-2998 colon 32.4% | KM12 colon 12%
active: T-47D breast -0.122% | SW-620 colon 6.35% | HCT-116 colon 3.23%

Cn1ncc(Cl)c1-c1cc(C(=O)N[C@H](CN)Cc2cccc(F)c2)sc1Cl
inactive: SW-620 colon 39.8% | HCT-116 colon 12.8%
active: T-47D breast -24.7% | BT-549 breast -4.28% | MDA-MB-435 melanoma 4.34% | MCF7 breast -11.7% | HCC-2998 colon -78.2% | KM12 colon 1.36%

COc1cc(CCc2cc(NC(=O)c3ccc(N4C[C@@H](C)N[C@@H](C)C4)cc3)n[nH]2)cc(OC)c1
inactive: T-47D breast 63.7% | BT-549 breast 43.8% | MDA-MB-435 melanoma 28.4% | SW-620 colon 28.7% | MCF7 breast 19.9% | HCT-116 colon 25.6% | HCC-2998 colon 56.3%
active: KM12 colon 3.18%

COC(=O)C1CCc2sc3ncnc(Nc4cn[nH]c4C(=O)Nc4ccc(CN5CCN(C)CC5)cc4)c3c21 (stereo unspecified)
active: BT-549 breast -0.677% | SW-620 colon -10.9% | MCF7 breast 4.8% | HCT-116 colon 3.34% | KM12 colon 9.84%
inactive: T-47D breast 17.8% | MDA-MB-435 melanoma 22.3% | HCC-2998 colon 27.2%

O=C(NO)c1ccc(Cn2c(=O)n(CCc3ccccc3)c(=O)c3ccccc32)cc1
inactive: T-47D breast 29% | BT-549 breast 52.4% | MDA-MB-435 melanoma 19.1% | SW-620 colon 20.9% | MCF7 breast 27.9% | HCC-2998 colon 62.5% | KM12 colon 25.2%
active: HCT-116 colon 4.18%

CN(C[C@@H]1COCCO1)S(=O)(=O)Nc1ccc2ccc3ncc(-c4cnn(C)c4)cc3c(=O)c2c1
inactive: T-47D breast 15.9% | BT-549 breast 28.1% | MDA-MB-435 melanoma 44.7% | SW-620 colon 37% | MCF7 breast 36.3% | HCT-116 colon 24.1% | HCC-2998 colon 74.1% | KM12 colon 10.2%

Cc1cc(Nc2ncc(Cl)c(Nc3ccccc3S(=O)(=O)C(C)C)n2)c(OC(C)C)cc1C1CCNCC1
active: T-47D breast -77.7% | BT-549 breast -78.4% | MDA-MB-435 melanoma -100% | SW-620 colon -92.7% | MCF7 breast -73.7% | HCT-116 colon -97.5% | HCC-2998 colon -93% | KM12 colon -95.8%

COc1ccc(-c2ccc3ncc4c(c3c2)n(-c2ccc(N3CCNCC3)c(C(F)(F)F)c2)c(=O)n4C)cn1
active: T-47D breast -66.9% | BT-549 breast -63.6% | MDA-MB-435 melanoma -88.3% | SW-620 colon -78.4% | MCF7 breast -63% | HCT-116 colon -69.8% | KM12 colon -95.8%

Cc1ccc(NC(=O)c2ccc(CN3CC[C@H](N(C)C)C3)c(C(F)(F)F)c2)cc1Nc1nccc(-c2cncnc2)n1
active: T-47D breast -58.9% | MDA-MB-435 melanoma -18.3% | SW-620 colon 8.15% | MCF7 breast 7.04% | HCT-116 colon -17.4% | HCC-2998 colon -22.7%
inactive: BT-549 breast 35.9% | KM12 colon 10.4%
